In all, about 35,000 sequences were measured (“fluorescence intensity (a.u.)”: median about 10,000, highest 2% from about 52,000 on). This excerpt belongs to a sample that is enriched for the highest values.

In the test the target is T1, OsWOX13 (Oryza sativa, UniProt Q5QMM3 1-267).
T1 sequence: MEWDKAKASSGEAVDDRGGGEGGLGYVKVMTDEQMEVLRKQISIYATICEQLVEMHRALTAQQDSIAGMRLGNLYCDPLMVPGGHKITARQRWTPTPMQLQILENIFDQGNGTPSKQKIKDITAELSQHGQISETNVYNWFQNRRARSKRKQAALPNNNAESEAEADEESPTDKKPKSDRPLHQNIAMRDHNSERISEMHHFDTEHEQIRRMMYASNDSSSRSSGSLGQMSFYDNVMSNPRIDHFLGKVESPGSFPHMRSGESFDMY
As to the kind of experiment: protein-binding microarray (RPBM); PBS, 2% BSA, 51.3 ng/ul salmon testes DNA, 50 uM zinc acetate, 200 nM TF, 25 C, 1 h; high values mean tight binding. The settings on record: protein: recombinant; tags: N-terminal polyhistidine and DsRed monomer fusion (pET32a); label: CyDye5-dUTP incorporated in the synthesized complementary strand; 3' TTTTT single-stranded linker to array surface; dsDNA, one strand shown. Put shortly: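 The binding signal for each feature is its fluorescence intensity in arbitrary units. An Axon 4000B scanner was used to read a custom Agilent array that had been made double-stranded with Cy5-dUTP primer extension, blocked with 2% BSA, incubated at 25 °C for 1 h with 200 nM protein in PBS, 2% BSA, salmon testes DNA and 50 µM zinc acetate, and washed. The protein was an N-terminal polyhistidine–DsRed transcription factor fusion from E. coli BL21-CodonPlus, purified on Ni–NTA.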
As to “GACTAATTAATAATTAGTTAATTGACTAATCAGGATAATTCGGAGTCACCTAGTGCAG”, the binding signal is 46800 fluorescence intensity (a.u.). Take “ATATAATGGGCACTATGATTTGCTCTAAATATTGGTCATTCGGAGTCACCTAGTGCAG”: the binding signal is 28800 fluorescence intensity (a.u.). With “ATTATATATTTAATAAAATTAATTTGGTGTTGTATATTTACGGAGTCACCTAGTGCAG”, the binding signal was 8780 fluorescence intensity (a.u.). “TAGTGTAATTTAACACTTAATTAGCCACATTTGTTACACACGGAGTCACCTAGTGCAG”: the binding signal was 61900 fluorescence intensity (a.u.). Turning to “TAATTAAATTGTCATATCACTTCTTAACTTATTGGACTAACGGAGTCACCTAGTGCAG”, the binding signal was 5280 fluorescence intensity (a.u.). For “CACCAATCACATTAATATGATAATTCATTCACCTACCTCGCGGAGTCACCTAGTGCAG”, the binding signal is 39700 fluorescence intensity (a.u.). Turning to “AAAATAAACAAATCTATCCACTAACAATTTGACATGATATCGGAGTCACCTAGTGCAG”, the binding signal was 7240 fluorescence intensity (a.u.). In the case of “GCCATATGATTATTTAATCTGATCCGGAGGATTAAACAAGCGGAGTCACCTAGTGCAG”, the binding signal is 14100 fluorescence intensity (a.u.). With “CATTAATTAGATTGAGACAGTACTGAGATGATTGCCGCCCCGGAGTCACCTAGTGCAG”, the binding signal was 65200 fluorescence intensity (a.u.). On to “TGTTTTACCCTGATTGCGTGAAGTGAAACTATTATTCAGGCGGAGTCACCTAGTGCAG”, for which the binding signal was 3550 fluorescence intensity (a.u.). Take “TCCCCTTGATTGATTGATCACCATTATTATAACATCCTCTCGGAGTCACCTAGTGCAG”: the binding signal was 64400 fluorescence intensity (a.u.). With “TGCACCAATTTGATTGATACCAATTTGCTTTAATTTCGTCCGGAGTCACCTAGTGCAG”, the binding signal is 57200 fluorescence intensity (a.u.).

Regarding “CCATCTGATTAGAGATTTGATCCTATACCTTCCTAAACATCGGAGTCACCTAGTGCAG”, the binding signal is 40700 fluorescence intensity (a.u.). As for “ACTAAATTGGGTTGGGGTGCCTCCTCCTTCCTTTCTTTCTCGGAGTCACCTAGTGCAG”, the binding signal is 21000 fluorescence intensity (a.u.). For “GGATGTCATGATAATTGACTTATGACAATGTGATTATTTCCGGAGTCACCTAGTGCAG” the value was 19700 fluorescence intensity (a.u.). With “TTGTCCATCACAATTGCTAATTAACTAAGACACCCTTCCTCGGAGTCACCTAGTGCAG”, the binding signal was 21100 fluorescence intensity (a.u.). Regarding “TCAATCAATCAATTAATTAGTAATTCAAAGTACTAAACACCGGAGTCACCTAGTGCAG”, the binding signal was 40200 fluorescence intensity (a.u.). For “GTTGAAGGATCTGGATGATTAGACGAGCGATGGATCAGGTCGGAGTCACCTAGTGCAG”, the binding signal was 3720 fluorescence intensity (a.u.). For “GGACGTATATATACATTGATTAATACCAAATCCTCAGCACCGGAGTCACCTAGTGCAG” the value was 4520 fluorescence intensity (a.u.); for “GTGACATCATAATTTAGATTTAACTTATTCGTGCATATTACGGAGTCACCTAGTGCAG”, 9460 fluorescence intensity (a.u.). “TGTGGGATGGATTTGTGGTGATTGAGAGGGTTTGAAAGGGCGGAGTCACCTAGTGCAG”: the binding signal is 15700 fluorescence intensity (a.u.). Regarding “AAATTAAATAACATGTGATTATGGCATACTGTAAGTAGTACGGAGTCACCTAGTGCAG”, the binding signal was 12000 fluorescence intensity (a.u.). For “GAGTAATTTTCTACTGGTTTTAATAGTTGAAATAGCTGTTCGGAGTCACCTAGTGCAG” the value was 3780 fluorescence intensity (a.u.); for “GAATCTATTAAGCCTAATTAATCCGTTATTATAGCAAATACGGAGTCACCTAGTGCAG”, 6470 fluorescence intensity (a.u.).

Regarding “GGAAGAATTGATTGATTAAAGATATATATCGAATATCTGCCGGAGTCACCTAGTGCAG”, the binding signal was 40400 fluorescence intensity (a.u.). Regarding “GGGGATTGGGAGTTTATACAAGGGAATTGATGGTGAGATTCGGAGTCACCTAGTGCAG”, the binding signal was 21000 fluorescence intensity (a.u.). With “GCTTAAATTAATATACCTGAACCGGCGAGCATTTAAATTTCGGAGTCACCTAGTGCAG”, the binding signal is 5370 fluorescence intensity (a.u.).

“AGCCCGATAATTAGATTGATTATAGACATGACTACATATACGGAGTCACCTAGTGCAG”: the binding signal is 18200 fluorescence intensity (a.u.). As to “GCAATTTGATTTGGCCTGTATATTATTATGTGCAGGGTTCCGGAGTCACCTAGTGCAG”, the binding signal was 13800 fluorescence intensity (a.u.). In the case of “GGCTAATTTGGCGAGGTAATACGGTAGTATAGCACGGTTACGGAGTCACCTAGTGCAG”, the binding signal was 10500 fluorescence intensity (a.u.). Turning to “CTAATCAAAATGTAATTAACTCATTTATATATTACGGAAACGGAGTCACCTAGTGCAG”, the binding signal is 21800 fluorescence intensity (a.u.). For “TGAAATGGTTAAATGATTTGGGTTGAAATATTATGAAAATCGGAGTCACCTAGTGCAG” the value was 3220 fluorescence intensity (a.u.); for “ATATTGATTGATTGGTTATTCGCAAGAAACATGACTGTTCCGGAGTCACCTAGTGCAG”, 63800 fluorescence intensity (a.u.). Take “TTGATTGTGTGCAACTGACTTTGTCCCCGTTCTATAATATCGGAGTCACCTAGTGCAG”: the binding signal is 8250 fluorescence intensity (a.u.). Turning to “TATAATTGATTATTTTAATTTCTTTTGCTATTAATAGTCACGGAGTCACCTAGTGCAG”, the binding signal was 64700 fluorescence intensity (a.u.). Consider “TTAATTACTATCATTAGTGTTAAGTATATATTAACTAATGCGGAGTCACCTAGTGCAG”, for which the binding signal was 25900 fluorescence intensity (a.u.).

Regarding “TTTGATCAAAATCAAAACGTCTTATAACCTGAAACGGAGGCGGAGTCACCTAGTGCAG”, the binding signal was 4210 fluorescence intensity (a.u.). For “GGCAGTGACTAATTAACCTCACGGATGACAGGCGGCGAAACGGAGTCACCTAGTGCAG”, the binding signal is 10300 fluorescence intensity (a.u.). For “AGTATAATTAGCATACTATGATATCGATATACACGTTATGCGGAGTCACCTAGTGCAG” the value was 31400 fluorescence intensity (a.u.).

With “TTAAAATTTATATGTTAAATTATAGTGGTTTAAAATTTCACGGAGTCACCTAGTGCAG”, the binding signal was 8530 fluorescence intensity (a.u.). “CCCTAGACAGATCAGCTTTGGTGTCTTGGTGGTTGTTGTCCGGAGTCACCTAGTGCAG”: the binding signal is 5440 fluorescence intensity (a.u.). As to “AATAACTAATTGTACATATTACGACTAATTTGCGAGATGACGGAGTCACCTAGTGCAG”, the binding signal is 35000 fluorescence intensity (a.u.).

Take “CTCCCAAGTAAATGATTTGAAATACCCGATCTAATTATTACGGAGTCACCTAGTGCAG”: the binding signal is 3180 fluorescence intensity (a.u.). Consider “TTTGGTTGAAATTGAAACGATGTGATGGAAAAGTTGGAAGCGGAGTCACCTAGTGCAG”, for which the binding signal is 5010 fluorescence intensity (a.u.).

Source of the values: publication PMC7819943, “Rice protein-binding microarrays: a tool to detect cis-acting elements near promoter regions in rice”.
